An excerpt weighted towards active compounds, which were near 1.8% of everything screened.
PGE2 EP2 inh: human EP2 receptor antagonists, primary screen, TR-FRET cAMP, C6 glioma cells. C6 glioma cells expressing human EP2; cells stimulated with saturating PGE2. Prostaglandin E2 receptor EP2 subtype (Homo sapiens), P43116. AID 1422, 2008. inhibition, % at 25 µM. hit rate 0.52% among 260,000;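 active means percent inhibition above 40 after rounding to a whole number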;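 further: rat C6 glioma host cells with rolipram phosphodiesterase inhibitor present; the protocol text gives 20 µM as final concentration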
eIF4E 4G PPI: eIF4E–eIF4G protein interaction inhibitors, primary screen, biochemical, uHTS, TR-FRET, eIF4GI fragment; Eukaryotic translation initiation factor 4E (Mus musculus) + Eukaryotic translation …; TR-FRET eIF4E-eIF4GI(517-606) binding, 2 h; inhibition, % at 21.7 µM; hit rate 0.37% among 220,000;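 active means inhibition above about 30%, limit read from the data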;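 further: 0% = full FRET control wells and 100% = background wells lacking eIF4GI fragment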
EP2 modulator: EP2 receptor modulators, cAMP readout, primary screen, cell-based, HTRF cAMP, PGE2 stimulation; Prostaglandin E2 receptor EP2 subtype (Homo sapiens), P43116; hit rate 0.83% among 260,000; EP2-expressing cells, cAMP HTRF FRET, PGE2 co-stimulation; AID 940, 2007; induction, % at 25 µM;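 active means compounds whose cAMP rise, as percent of the full-agonist control response, exceeds 60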;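 further: rat C6 glioma line stably carrying human EP2 under a CMV promoter; the protocol text gives 20 µM as final concentration; 100% = response of wells given 1 µM PGE2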
PERK inh: block of dimerizer-induced PERK translation repression, primary screen, PERK inhibitor project, CHO PERK-DD cells, SEAP luminescence, HTS | inhibition, % at 5.6 µM | hit rate 0.17% among 220,000 | AID 1416, 2008 | CHO PERK-DD fusion, SEAP luminescence translation reporter | Eukaryotic translation initiation factor 2-alpha kinase 3 (Homo sapiens), Q9NZJ5;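 active means inhibition above the mean inhibition of all tested compounds plus 3 SD, set separately per screening campaign, cut at about 2.9% in these data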;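 further: PERK kinase domain activated by AP20187 dimerizer at 100 nM; 0% = DMSO with dimerizer and 100% = rapamycin at 8.4 µM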
Active calls of the source: *; x = no result shown; ! = repeats disagree; [ ] = another dose, or the depositor's remark.

SMILES | PGE2 EP2 inh | eIF4E 4G PPI | EP2 modulator | PERK inh
C=CCN1C(=O)CN=C(c2ccc(F)cc2)c2c1sc1c2CCCC1 | 3 | x | 65* | x
CC1(C)[C@@H]2CC[C@@]1(C)CN(CCC[N+](C)(C)C)C2 | 41* | x | 14 | x
COC(=O)[C@@H]1c2cc3c(c(O)c2[C@@H](O)C[C@]1(C)O)C(=O)c1c(O)cc2c(c1C3=O)O[C@H]1O[C@]2(C)[C@@H](O)[C@H](N(C)C)[C@H]1O | 49* | x | 19 | x
CCOc1cc(CN2CCN(C(=O)COc3cccc(C)c3)CC2)ccc1OC | 6 | x | -51 | x
COc1ccc2c(c1)c(C(=O)O)c(C)n2CC(C)C | 12 | 7 | 41 | -1
O=C(C[C@H](c1ccccc1)c1c(O)c2ccccc2oc1=O)c1ccccc1 | 46* | x | 12 | x
CN1CCN2c3ccc(N)cc3CC3(C(=O)NC(=O)NC3=O)C2C1 (stereo not given) | 8 | 93* | 42 | 0
Nc1nc2c(c(=S)[nH]1)[n]([Hg][c]1cc([N+](=O)[O-])ccc1O)c[n+]2[C@H]1O[C@H](CO)[C@@H](O)[C@@H]1O | 60* | x | 12 | x
C[C@H]1CC[C@]2(NC1)O[C@H]1C[C@H]3[C@H]4CC=C5C[C@@H](O)CC[C@]5(C)[C@@H]4CC[C@]3(C)[C@H]1[C@@H]2C | 58* | x | 7 | x
CN1/C(=C\C=Nc2ccccc2)C(C)(C)c2ccccc21 | 21 | -1 | 6 | 2
CCCCc1nc2ccccc2c(=O)n1-c1ccccc1[N+](=O)[O-] | 8 | 3 | 37 | 0
C[C@]12CCC3C(CC[C@H]4C[C@@H](O)CC[C@]34C)C1CCC2=O (stereo not given in full) | 42* | x | -37 | x
COc1cc2c(cc1/C=C/[N+](=O)[O-])OCO2 | 103* | -3 | -122 | 0
COc1ccc(CC(=O)N2CCN(Cc3ccco3)C[C@H]2C)cc1OC | x | x | -47 | x
COc1ccc(C2=NCC(=O)N(CC(=O)N3CCCC3)c3sc(C)c(C)c32)cc1 | 8 | x | 15 | x
CC1(C)N=C(N)N=C(N)N1c1cccc(C(=O)Nc2ccc(S(=O)(=O)F)cc2)c1 | 52* | x | 12 | x
COc1ccc(Nc2nc(CC(=O)N(C)CCN3CCCCC3)cs2)cc1 | 4 | x | -15 | x
O=c1c2ccccc2[se]n1-c1ccccc1 | 47*! | 77* | -2 | 1
COc1cc(O)c(C(=O)O)c(-c2cc(O)c(O)cc2C)c1 | 77* | -16 | 23 | x
CCc1cccc2c(CC(=O)N(C)CCN(C)C)c(C)[nH]c12 | 3 | x | -3 | x
COc1ccc2c(c1OC)C(=O)O[C@H]2[C@H]1c2cc3c(cc2CCN1C)OCO3 | 11 | x | -27 | x
COc1cc(/C=C2\C(=O)NC(=O)N(c3ccccc3)C2=O)c([N+](=O)[O-])cc1OC | 6 | 4 | -23 | 3.0*
CN(C)CCN(C(=O)Cc1ccc2c(c1)CCC2)C1CCN(C)CC1 | 7 | x | -38 | x
CCC(CC)N1CCN(Cc2ccccc2C)CC1 | 3 | x | -10 | x
COc1cc(/C=C2\C(=O)NC(=O)N(c3ccccc3)C2=O)cc(OC)c1O | 3 | 18 | -42 | 0
SMILES | PGE2 EP2 inh | eIF4E 4G PPI | EP2 modulator | PERK inh
C[C@]12CC[C@@H]3c4ccc(O)c(O)c4CC[C@H]3[C@@H]1CC[C@@H]2O | 89* | 42* | -24 | 1
CN(C)c1ccc2c(c1)N=C(c1ccco1)OP2(=S)N1CCOCC1 (stereo not given) | 8 | 41* | 3 | 2
Nc1ccc2c(c1)oc1ccccc12 | 8 | 3 | -37 | 3.6*
O=C(CN1C2CCC1CC(O)(c1ccco1)C2)NC(c1ccccc1)c1ccccc1 (stereo not given) | x | x | 3 | x
COc1ccc(CC2C(=O)NC(=O)N(c3ccccc3)C2=O)c(OC)c1 (stereo not given) | 17 | 69*[fluorescence artefact?] | 4 | 1
C[C@]12CC[C@@H]3[C@H](CCC4=CC(=O)CC[C@]43C)[C@]1(O)CC[C@@]2(O)C(=O)CO | 55* | x | -3 | x
CCc1[nH]c2ccc(C(=O)N3CCC(C(C)=O)(c4ccccc4)CC3)cc2c1C | 5 | x | -58 | x
Oc1ccc([C@H](O)[C@@H]2CCCCN2)cc1O | 9 | x | -7 | x
O=C(CN1CCCC1=O)N1CCOCC1 | 8 | 0 | 8 | 0
CC12CN3CC(C)(CN(C1)C3c1cccnc1)C2 (stereo not given) | 4 | x | -3 | x
COc1cccc(CN2CCN(C(=O)Cc3ccccn3)[C@@H](C)C2)c1 | x | x | -62 | x
O=c1oc2ccccc2c(O)c1C(c1ccc([N+](=O)[O-])cc1)c1c(O)c2ccccc2oc1=O | 9 | 8 | 9 | 1
Cc1cccc(C2=NCC(=O)Nc3sc4c(c32)CCCC4)c1 | 5 | x | 9 | x
CCC(N)C(O)c1ccc(O)c(O)c1 (stereo not given) | 12 | x | 74* | x
C[N+]1(C)[C@@H]2CC[C@H]1CC(OC(=O)[C@@H](CO)c1ccccc1)C2 (stereo not given in full) | 50* | x | 20 | x
CCCc1ccc(CN2C3CCC2CC(O)(c2nccn2C)C3)s1 (stereo not given) | 5 | x | -1 | x
C[C@H]1CC[C@H]2NCCN[C@H]2C1 | 2 | 3 | 21 | 3.1*
Cc1ccccc1N1C(=O)NC(=O)/C(=C\c2cnn(-c3ccccc3)c2)C1=O | 51* | 2 | -57 | -2
CCc1nc2ccccc2c(=O)n1-c1ccccc1[N+](=O)[O-] | 49* | 8 | 6 | 0
COc1ccc(CC2C(=O)N(c3ccccc3)C(=O)N(c3ccccc3)C2=O)c(OC)c1 | 8 | 1 | -9 | -1
Nc1ccc(S(=O)(=O)c2ccc(NCN3C(=O)NC(=O)C(=O)C3=O)cc2)cc1 | 44* | x | 14 | x
CCC(CC)N1CCN(C(=O)COc2ccc(OC)cc2)CC1 | 6 | x | 5 | x
C[C@@H]1O[C@@H](O[C@H]2C[C@@H](O)[C@]3(CO)[C@@H]4C(CC[C@]3(O)C2)[C@@]2(O)CC[C@H](C3COC(=O)C3)[C@@]2(C)C[C@H]4O)[C@H](O)[C@H](O)[C@H]1O (stereo not given in full) | 12 | x | 19 | x
COc1cc2c(cc1OC)[C@]13CC[N@+]4(C)CC5=CCO[C@@H]6CC(=O)N2[C@@H]1[C@@H]6[C@@H]5C[C@]34O | 42* | x | 27 | x
O=C1NC(=O)N(Cc2ccccc2Cl)C(=O)/C1=C/c1cccs1 | 33 | 4 | -83 | 1
